The values below come from ChEMBL document CHEMBL3988442, “University of Dundee, Small-Polar-MMV Screening Library” (2021).

The structures appear in SMILES notation. For some of these results: Measured potencies and affinities stand elsewhere.

Holding throughout (design): scale not given: direction of the effect not stated beside the values
Test [1] deals with Protein translocase subunit SecA (Escherichia coli (strain K12)) (UniProt P10408). The test can be described thus: Assay to Identify E. coli SecA ATPase Inhibitors. The class given is functional. To be noted: 30 µM.
Test [2] addresses T1, Ubiquitin-activating enzyme e1, putative (Leishmania donovani (strain BPK282A1)) (UniProt E9BSI1).
T1 sequence (whole entry): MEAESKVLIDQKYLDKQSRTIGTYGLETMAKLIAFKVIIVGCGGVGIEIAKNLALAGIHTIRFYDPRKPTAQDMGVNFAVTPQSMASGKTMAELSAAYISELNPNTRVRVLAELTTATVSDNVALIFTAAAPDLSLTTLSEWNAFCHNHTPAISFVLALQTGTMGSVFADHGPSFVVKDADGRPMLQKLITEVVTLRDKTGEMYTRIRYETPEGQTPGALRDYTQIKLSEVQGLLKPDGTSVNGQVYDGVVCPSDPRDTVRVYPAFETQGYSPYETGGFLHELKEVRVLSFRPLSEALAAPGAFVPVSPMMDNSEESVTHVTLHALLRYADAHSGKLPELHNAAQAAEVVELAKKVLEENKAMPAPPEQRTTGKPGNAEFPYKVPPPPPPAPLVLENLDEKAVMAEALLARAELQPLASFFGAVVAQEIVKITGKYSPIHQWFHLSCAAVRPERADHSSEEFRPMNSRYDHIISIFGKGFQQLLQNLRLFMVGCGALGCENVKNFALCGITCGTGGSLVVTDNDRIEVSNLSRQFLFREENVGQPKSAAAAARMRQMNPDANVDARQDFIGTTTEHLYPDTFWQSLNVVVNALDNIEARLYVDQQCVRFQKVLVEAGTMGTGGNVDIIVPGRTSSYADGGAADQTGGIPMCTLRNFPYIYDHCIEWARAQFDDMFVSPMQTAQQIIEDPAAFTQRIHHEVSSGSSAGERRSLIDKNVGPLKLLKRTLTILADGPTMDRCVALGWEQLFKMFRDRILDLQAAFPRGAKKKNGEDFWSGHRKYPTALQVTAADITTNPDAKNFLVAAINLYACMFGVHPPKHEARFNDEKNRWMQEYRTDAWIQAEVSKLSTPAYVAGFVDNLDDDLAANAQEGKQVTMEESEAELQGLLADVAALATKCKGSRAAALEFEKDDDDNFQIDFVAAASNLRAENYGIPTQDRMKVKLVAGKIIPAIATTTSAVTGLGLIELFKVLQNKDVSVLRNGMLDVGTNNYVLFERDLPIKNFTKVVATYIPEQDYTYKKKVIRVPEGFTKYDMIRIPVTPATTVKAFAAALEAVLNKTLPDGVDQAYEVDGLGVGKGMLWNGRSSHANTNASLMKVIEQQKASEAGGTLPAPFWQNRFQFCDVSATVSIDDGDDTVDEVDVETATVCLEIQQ
The test can be described thus: Leishmania donovani Ubiquitin Activating Enzyme (LdE1). To be noted: 30 µM. The class given is functional.

For test [3], the target named is AMP-activated protein kinase, AMPK (Homo sapiens) (UniProt P54646+O43741+P54619+Q9UGJ0+Q9Y478+Q13131+Q9UGI9). In words: AMP-dependent Kinase enzyme assay. An in vitro enzyme assay that detects ADP turnover that is directly proportional to AMPK activity. This uses naive AMPK that is activated during the assay with MK-8722. The class given is functional. To be noted: 30 µM.

Test [4] has as its target Sialic acid-binding Ig-like lectin 9 (Homo sapiens) (UniProt Q9Y336). The test can be described thus: Hs-Siglec9 ALPHAscreen SOP 20170721. To be noted: 10 µM. A general note: Alpha assays give light when donor and acceptor beads are brought close together.
Another test deals with Trypanosoma cruzi. In words: Trypanosoma cruzi phosphomannomutase and mannose-1-phosphate guanylyltransferase assay. The class given is functional. To be noted: 10 µM.
Test [5] concerns the target T2, Arginase-2, mitochondrial (Homo sapiens) (UniProt P78540).
T2 sequence (whole entry): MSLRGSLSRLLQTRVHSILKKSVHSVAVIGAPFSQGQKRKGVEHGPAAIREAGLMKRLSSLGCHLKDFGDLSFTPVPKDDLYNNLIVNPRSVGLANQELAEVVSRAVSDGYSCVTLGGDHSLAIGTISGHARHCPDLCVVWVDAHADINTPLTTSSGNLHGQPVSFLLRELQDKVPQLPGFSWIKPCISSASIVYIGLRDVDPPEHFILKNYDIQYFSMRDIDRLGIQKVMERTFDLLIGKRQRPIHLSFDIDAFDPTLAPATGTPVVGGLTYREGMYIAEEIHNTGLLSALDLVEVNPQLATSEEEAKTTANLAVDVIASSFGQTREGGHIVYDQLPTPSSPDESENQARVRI
The test can be described thus: in vitro enzyme assay to detect the production of urea directly proportional to the activity of Arginase II. Further: in the data most compounds retested in dose-response had high values. To be noted: 33.3 µM. Format: functional.

Test [6] concerns the target T3, Proteasome subunit beta (Trypanosoma cruzi) (UniProt O96673).
T3 sequence (whole entry): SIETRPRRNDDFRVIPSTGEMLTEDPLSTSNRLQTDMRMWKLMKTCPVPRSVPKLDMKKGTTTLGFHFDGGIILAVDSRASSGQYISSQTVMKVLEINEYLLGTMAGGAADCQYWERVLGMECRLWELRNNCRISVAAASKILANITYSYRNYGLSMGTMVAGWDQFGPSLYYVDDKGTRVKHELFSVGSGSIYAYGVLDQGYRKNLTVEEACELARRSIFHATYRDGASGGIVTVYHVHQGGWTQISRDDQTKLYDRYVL
The test can be described thus: Trypanosoma cruzi proteasome chymotrypsin-like activity (TcProtChymo) assay. Further: in the data most compounds retested in dose-response had high values. The class given is functional. To be noted: 9.37 µM.

For another test, the species on record is Homo sapiens. In words: To identify inhibition of the IFN signalling (Jak-Stat) pathway via expression of an eGFP reporter gene under the control of an IFN-stimulated response element (ISRE) containing MxA promoter. The class given is functional. To be noted: 30 µM. A general note: A reporter such as luciferase makes a cellular process visible.
Test [7] deals with T4, Tyrosyl-tRNA synthetase, putative (Trypanosoma cruzi (strain CL Brener)) (UniProt Q4DSP6).
T4 sequence (whole entry): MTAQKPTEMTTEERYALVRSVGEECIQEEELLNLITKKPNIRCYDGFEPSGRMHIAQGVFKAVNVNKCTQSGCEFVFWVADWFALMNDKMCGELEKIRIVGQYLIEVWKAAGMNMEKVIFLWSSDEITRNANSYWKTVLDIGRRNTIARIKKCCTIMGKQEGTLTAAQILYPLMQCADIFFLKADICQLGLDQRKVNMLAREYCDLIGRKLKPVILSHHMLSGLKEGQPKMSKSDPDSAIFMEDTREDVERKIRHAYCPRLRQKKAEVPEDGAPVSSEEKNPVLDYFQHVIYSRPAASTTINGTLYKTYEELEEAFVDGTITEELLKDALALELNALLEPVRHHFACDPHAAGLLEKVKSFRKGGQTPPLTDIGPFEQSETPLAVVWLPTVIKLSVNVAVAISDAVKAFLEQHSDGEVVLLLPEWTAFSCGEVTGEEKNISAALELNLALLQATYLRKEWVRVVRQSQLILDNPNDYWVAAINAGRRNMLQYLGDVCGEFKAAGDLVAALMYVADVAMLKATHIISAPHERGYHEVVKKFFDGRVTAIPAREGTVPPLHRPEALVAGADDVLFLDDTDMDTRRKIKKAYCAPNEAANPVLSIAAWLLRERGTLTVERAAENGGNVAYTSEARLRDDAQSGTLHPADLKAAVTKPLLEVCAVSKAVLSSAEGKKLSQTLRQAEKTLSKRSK
The test can be described thus: Trypanosoma cruzi tyrosyl tRNA synthetase (TcYRS) _High Tyrosine SOP. Further: in the data most compounds retested in dose-response had high values. Format: functional. To be noted: 30 µM.

The target in test [8] is T4, Tyrosyl-tRNA synthetase, putative (Trypanosoma cruzi (strain CL Brener)). In words: Trypanosoma cruzi tyrosyl tRNA synthetase (TcYRS) SOP. The class given is functional. To be noted: 30 µM.
For test [9], the target named is Chromo domain-containing protein 1 (Saccharomyces cerevisiae (strain ATCC 204508 / S288c) (Baker's yeast)) (UniProt P32657). In words: ScCHD-1 Enzyme Inhibition Assay. Further: in the data most compounds retested in dose-response had high values. Format: functional. To be noted: 30 µM.
Chain of Chromo domain-containing protein 1 (Saccharomyces cerevisiae (strain ATCC 204508 / S288c) (Baker's yeast)) (P32657 whole entry, the tested form may be a part): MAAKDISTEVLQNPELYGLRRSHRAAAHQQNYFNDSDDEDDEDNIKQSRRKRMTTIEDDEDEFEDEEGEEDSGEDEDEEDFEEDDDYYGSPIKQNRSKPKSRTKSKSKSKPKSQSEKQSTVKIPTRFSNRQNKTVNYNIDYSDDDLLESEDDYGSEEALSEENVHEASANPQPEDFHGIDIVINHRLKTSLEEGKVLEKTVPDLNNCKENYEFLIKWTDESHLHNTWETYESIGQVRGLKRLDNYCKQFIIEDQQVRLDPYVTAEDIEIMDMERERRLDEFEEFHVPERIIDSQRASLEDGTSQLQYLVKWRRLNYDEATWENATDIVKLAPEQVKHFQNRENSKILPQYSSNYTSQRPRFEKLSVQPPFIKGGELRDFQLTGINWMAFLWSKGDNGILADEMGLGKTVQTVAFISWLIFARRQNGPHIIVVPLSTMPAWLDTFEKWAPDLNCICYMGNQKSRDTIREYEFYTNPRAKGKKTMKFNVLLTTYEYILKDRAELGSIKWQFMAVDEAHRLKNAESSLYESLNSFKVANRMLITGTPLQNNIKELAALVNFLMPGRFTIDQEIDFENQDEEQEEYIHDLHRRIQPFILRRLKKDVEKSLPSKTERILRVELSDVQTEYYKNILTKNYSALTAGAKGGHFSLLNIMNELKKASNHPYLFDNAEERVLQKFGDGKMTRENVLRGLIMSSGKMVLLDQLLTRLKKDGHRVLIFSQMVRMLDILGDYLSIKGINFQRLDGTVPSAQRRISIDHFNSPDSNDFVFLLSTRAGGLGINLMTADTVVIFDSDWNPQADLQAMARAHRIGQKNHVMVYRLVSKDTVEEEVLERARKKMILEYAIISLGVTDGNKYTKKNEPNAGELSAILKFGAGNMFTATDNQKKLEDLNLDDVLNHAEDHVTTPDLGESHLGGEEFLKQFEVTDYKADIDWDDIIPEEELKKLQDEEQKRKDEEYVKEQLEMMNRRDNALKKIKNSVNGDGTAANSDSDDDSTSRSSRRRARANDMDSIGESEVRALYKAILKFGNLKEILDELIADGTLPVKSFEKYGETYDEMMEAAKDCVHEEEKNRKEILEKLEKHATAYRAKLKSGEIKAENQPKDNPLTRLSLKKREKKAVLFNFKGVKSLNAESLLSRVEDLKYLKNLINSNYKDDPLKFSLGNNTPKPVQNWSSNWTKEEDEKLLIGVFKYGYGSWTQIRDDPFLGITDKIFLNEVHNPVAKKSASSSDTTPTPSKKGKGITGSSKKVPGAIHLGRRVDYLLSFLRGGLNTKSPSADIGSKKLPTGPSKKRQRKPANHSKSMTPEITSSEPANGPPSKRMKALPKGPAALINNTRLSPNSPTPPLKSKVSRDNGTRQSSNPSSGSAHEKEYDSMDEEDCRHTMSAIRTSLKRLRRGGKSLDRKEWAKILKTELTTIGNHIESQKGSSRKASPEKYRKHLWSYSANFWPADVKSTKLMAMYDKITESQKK

Chain of Protein translocase subunit SecA (Escherichia coli (strain K12)) (P10408 whole entry): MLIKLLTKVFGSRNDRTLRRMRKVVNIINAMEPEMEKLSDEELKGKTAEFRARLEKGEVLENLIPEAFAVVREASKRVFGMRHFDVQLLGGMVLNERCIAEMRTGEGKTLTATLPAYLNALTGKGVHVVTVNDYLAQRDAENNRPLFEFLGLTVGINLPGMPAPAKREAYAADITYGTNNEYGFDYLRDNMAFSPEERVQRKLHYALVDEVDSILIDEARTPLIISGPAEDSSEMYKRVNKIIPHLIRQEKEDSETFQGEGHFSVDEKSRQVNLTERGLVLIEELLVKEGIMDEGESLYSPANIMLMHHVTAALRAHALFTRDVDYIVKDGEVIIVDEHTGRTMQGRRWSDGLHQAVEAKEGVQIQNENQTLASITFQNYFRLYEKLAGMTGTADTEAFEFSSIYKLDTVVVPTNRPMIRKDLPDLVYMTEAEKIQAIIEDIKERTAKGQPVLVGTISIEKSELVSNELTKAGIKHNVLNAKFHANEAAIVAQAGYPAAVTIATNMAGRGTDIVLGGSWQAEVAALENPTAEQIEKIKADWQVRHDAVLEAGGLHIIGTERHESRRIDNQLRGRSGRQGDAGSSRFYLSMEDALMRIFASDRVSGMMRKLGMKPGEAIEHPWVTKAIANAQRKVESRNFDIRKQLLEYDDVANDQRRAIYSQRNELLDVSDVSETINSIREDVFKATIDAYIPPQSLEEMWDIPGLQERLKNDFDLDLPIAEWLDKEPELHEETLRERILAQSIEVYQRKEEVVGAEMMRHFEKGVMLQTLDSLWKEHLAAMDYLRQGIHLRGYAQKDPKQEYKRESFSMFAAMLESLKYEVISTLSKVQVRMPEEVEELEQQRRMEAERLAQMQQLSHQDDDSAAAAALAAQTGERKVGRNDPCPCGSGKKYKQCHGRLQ
Chain of Sialic acid-binding Ig-like lectin 9 (Homo sapiens) (Q9Y336 whole entry): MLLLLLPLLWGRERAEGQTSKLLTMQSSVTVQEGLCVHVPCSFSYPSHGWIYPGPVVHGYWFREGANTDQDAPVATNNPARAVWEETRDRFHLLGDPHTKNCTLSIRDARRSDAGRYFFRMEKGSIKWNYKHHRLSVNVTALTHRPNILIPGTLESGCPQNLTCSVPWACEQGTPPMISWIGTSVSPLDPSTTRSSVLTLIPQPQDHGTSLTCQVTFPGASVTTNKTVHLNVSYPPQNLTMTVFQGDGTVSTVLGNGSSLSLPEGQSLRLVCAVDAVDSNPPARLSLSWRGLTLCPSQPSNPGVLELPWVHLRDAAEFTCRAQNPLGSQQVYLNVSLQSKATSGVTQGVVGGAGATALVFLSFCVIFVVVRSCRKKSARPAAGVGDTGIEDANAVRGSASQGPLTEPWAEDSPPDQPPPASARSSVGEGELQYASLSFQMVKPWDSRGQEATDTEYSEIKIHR

Take `CCn1nc(-c2ccccc2F)ccc1=O`: the Percent Effect in test [1] is -4.01%; in test [2], 0%; in test [3], -2.64%; in test [4], -3.3%; in the test with Trypanosoma cruzi, -9.29%; in [5] it was -12.7%. Also, the Percent Effect in [6] is 4.55%; in the test filed under Homo sapiens it was 11.8%; in [7] it was -1.07%; in test [8], 8.64%; in test [9], -2.39%.
For the compound `CC1CCCN(Cc2csc(-c3ncccn3)n2)CC1` (stereo unspecified), the Percent Effect was -3.33% in [1]; -16.2% in test [2]; -12.5% in test [3]; 18.6% in test [4]; 8.26% with Trypanosoma cruzi; -1.66% in [5]. Besides, the Percent Effect amounted to 20.5% in test [6]; 29.2% in the test listed under Homo sapiens; 13.9% in test [7]; 15.8% in test [8]; 2.62% in [9].
In the case of `CC(C)c1ccc(-c2nnn(CCNS(C)(=O)=O)n2)cc1`, the Percent Effect in test [1] was -4.75%; in test [2], 2.74%; in test [3] it was 0.921%; in test [4], 2.29%; with Trypanosoma cruzi it was 4.96%; in test [5] it was -2%. Further, the Percent Effect was 4.71% in test [6]; -14% in the test filed under Homo sapiens; -4.17% in test [7]; 8.64% in [8]; -0.501% in test [9].
Consider `Cc1cnn(CC2CCCCN2C(=O)c2cc(C(N)=O)cs2)c1` (stereo unspecified), for which the Percent Effect is -8.81% in [1]; 1.27% in [2]; 1.77% in test [3]; -2.33% in test [4]; 0.308% in the test with Trypanosoma cruzi; -2.37% in [5]. Further, the Percent Effect in test [6] was 8.4%; in the test listed under Homo sapiens, 17.1%; in test [7], -1.04%; in test [8], -5.06%; in [9], -0.902%.
`CNc1cc(CCNC(=O)c2cccnc2)nc(-c2ccncc2)n1`: the Percent Effect is -1.87% in [1]; 9.46% in [2]; 12.1% in [3]; 1.21% in test [4]; -6.13% in the test with Trypanosoma cruzi; 2.09% in test [5]. The Percent Effect in [6] is 12%; in the test filed under Homo sapiens, -0.444%; in test [7] it was 4.3%; in [8], 6.49%; in test [9], -5.16%.
As to `CC(C)CN1C[C@H]2CCN(c3ncccn3)CC[C@H]2S1(=O)=O`, the Percent Effect in test [1] was -1.59%; in test [2], 20.8%; in test [3] it was -1.01%; in test [4], 12.2%; in the test on Trypanosoma cruzi it was 6.39%; in [5], -15.2%. Besides, the Percent Effect in [6] was 15%; in the test listed under Homo sapiens, -0.732%; in test [7], 6.45%; in test [8] it was 13.6%; in test [9], 118%.
`Cc1nc(CN(C)C2CCN(CC(=O)N3CCOCC3)C2)no1` (stereo unspecified): the Percent Effect is -3.5% in test [1]; 18.9% in test [2]; -5.27% in test [3]; -3.82% in test [4]; -3.62% in the test with Trypanosoma cruzi; -3.14% in test [5]. Moreover, the Percent Effect was 1.98% in test [6]; 1.74% in the test filed under Homo sapiens; 5.94% in test [7]; 18.3% in test [8]; -3.28% in test [9].
With `CN(CC1CN(Cc2cn3ccsc3n2)CCO1)c1cccnn1` (stereo unspecified), the Percent Effect was -3.37% in [1]; 26% in test [2]; -3.91% in test [3]; -12.4% in test [4]; -7.54% in the test with Trypanosoma cruzi; 1.47% in test [5]. In addition, the Percent Effect is 23.5% in [6]; 15% in the test filed under Homo sapiens; 4.76% in test [7]; 21.2% in test [8]; -26.4% in test [9].
With `CC(C)Cc1cc(C(=O)NCc2nnc[nH]2)[nH]n1`, the Percent Effect in [1] is -3.85%; in test [2], 7.89%; in [3], 11.2%; in [4], 7.63%; in the test with Trypanosoma cruzi, -3.02%; in test [5], -4.73%. Further, the Percent Effect in test [6] was 13.1%; in the test listed under Homo sapiens, -0.467%; in test [7], 1.06%; in test [8], -2.6%; in test [9], -1.14%.
Consider `Cc1cnn(C2CCCN(C(=O)c3cn4cccnc4n3)C2)c1` (stereo unspecified), for which the Percent Effect was -4.17% in test [1]; 8.11% in [2]; -11.5% in [3]; 17.1% in test [4]; 1.04% in the test on Trypanosoma cruzi; -6.01% in test [5]. Besides, the Percent Effect is 1.62% in test [6]; 7.34% in the test filed under Homo sapiens; 7.39% in test [7]; 16.1% in test [8]; -12.7% in test [9].
In the case of `CN1CCN(C(=O)c2ccc(=O)n(C)c2)Cc2ccccc21`, the Percent Effect in [1] is -3.95%; in test [2], -16.2%; in test [3] it was -7.07%; in test [4], 15.3%; with Trypanosoma cruzi, 3.62%; in [5] it was -4.25%. In addition, the Percent Effect was 0.539% in test [6]; 5.67% in the test filed under Homo sapiens; 3.96% in test [7]; 18.3% in test [8]; -2.09% in test [9].
